Shown are actives, neighbours in structure and some others; about 21% of the full set was active somewhere.
Pf growth 96h = P. falciparum growth inhibition at 96 hour, primary screen for plastid delayed-death inhibitors; hit rate 6.9% among 320,000; P. falciparum luciferase reporter growth, 96 h; Potency, µM (top dose mostly 28.7 µM), without a hit: at the top dose activity change, negative = inhibition, hits mostly inhibitors; active = well fitted inhibition curve with a large enough effect; inconclusive = small, poorly fitted or top-dose-only effect, or another doubt; inactive = no such curve, though single readings can be large or run the other way; note: potency is the fitted concentration of half-maximal effect; % is set by controls: 0 for no effect and ±100 for the full control effect
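Cell-based qHTS: luciferase-tagged P. falciparum in erythrocytes (2% hematocrit, 0.05% parasitemia final) incubated with compounds for 96 hours, 37 C, 5% CO2; luciferase detection reagent then added and luminescence measured.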
Pf growth 48h = P. falciparum growth inhibition at 48 hours (one generation). AID 504832. hit rate 5.9% among 310,000. Potency, µM (series often up to 28.7 µM), for inactives: at the highest dose activity change, negative = inhibition, most hits filed as inhibitors. P. falciparum luciferase growth in erythrocytes, 48 h; active = well fitted inhibition curve with a large enough effect; inconclusive = small, poorly fitted or top-dose-only effect, or another doubt; inactive = no such curve, though single readings can be large or run the other way; note: potency is the fitted concentration of half-maximal effect; % is set by controls: 0 for no effect and ±100 for the full control effect
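Compounds are pin-transferred into medium, infected erythrocytes (2% hematocrit, 0.1% parasitemia final) are added, and plates sit one parasite generation at 37 C in 5% CO2. Detection reagent is then added and luminescence measured.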
Shiga toxin inh = Shiga toxin inhibition | Vero cells, Shiga toxin protein synthesis inhibition reporter | inhibition, % at 38.7 µM | hit rate 9.2% among 290,000 | AID 2315; in the data active = inhibition mostly above about 28%, no sharp cut-off; inactive = mostly below about 43%; note: 0% is about no effect
Cycloheximide cs = affects cycloheximide protein synthesis inhibition readout, counter-screen | cell reporter, cycloheximide protein synthesis inhibition counterscreen | max response, % | hit rate 12% among 300,000 | AID 2314; in the data active = max response mostly above about 13%, no sharp cut-off; inactive = mostly below about 14%; note: read at 38.3 µM for the half of the compounds with a filed dose; 0% is about no effect
SARS PLP yeast = blocks SARS-CoV papain-like protease in a yeast assay. S. cerevisiae expressing SARS-CoV PLpro, growth rescue. Potency, µM (highest dose often 32.9 µM), for inactives: at the highest dose activity, positive = growth rescue, most hits filed as activators. hit rate 0.19% among 330,000; note: potency is the fitted concentration of half-maximal effect; 0% is about no effect; nearly all actives have a fitted effect of over 55% in size
NS1 inh = blocks influenza NS1 protein function. Potency, µM (series often up to 46.1 µM), without a hit: at the highest dose activity, positive = more growth. hit rate 0.4% among 270,000. AID 2326; note: potency is the fitted concentration of half-maximal effect; actives are rising curves; nearly all actives have a fitted effect of over 50% in size
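A cell-based growth assay was used: compounds that relieve NS1-induced slow growth of budding yeast raise OD600. Assay medium was yeast nitrogen base with ammonium sulphate and -URA supplement, pH 6.0, with 2% galactose.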
An asterisk follows results filed as active; ? = inconclusive; . = not tested or not shown; ! = not active in a repeat; [ ] = another dose, or the depositor's remark. Unless noted, calls come from the whole dose curve.

SMILES	Pf growth 96h	Pf growth 48h	Shiga toxin inh	Cycloheximide cs	SARS PLP yeast	NS1 inh
CCn1cnc2sc(C(=O)Oc3ccc(Br)cc3)c(C)c2c1=O	2.9µM*	54%	64*	30*	-3%	.
O=C(CCSCc1ccccc1F)NCc1ccc(F)cc1	2.3µM*	.	2	0	-1%	-10%
Nc1[nH]nc2nc(-c3ccccc3)[nH]c(=O)c12	4%	64%	-3	-4	0%	1%
O=C1CC(O)(C(F)(F)F)Oc2c1ccc1ccccc21 (configuration not stated)	.	22%	79	19*	-8%	-143%
COc1cccc(NC(=O)COC(=O)C2CCCCC2)c1	.	.	.	.	-10%	.
COc1ccc(C(CNC(=O)c2cc3ccccc3o2)N2CCCCC2)cc1 (configuration not stated)	25%	1%	-15	7	2%	0%
CCOC(=O)c1cc2c(=O)n3ccccc3nc2n(CCCOC)c1=NC(C)=O	10µM*	-13%	-14	-2	-1%	-6%
Cc1ccc(CNC(=S)NC2CCC(C(C)(C)C)CC2)cc1 (configuration not stated)	12µM*	9.3µM*	-18	-1	-5%	?
COC1CCCN(Cc2cn(C)nc2-c2ccc(Oc3ccccc3)cc2)C1 (configuration not stated)	?	2%	-11	2	-1%	-5%
Cc1ccc(Cn2cc(C=O)c(-c3ccc(F)cc3)n2)cc1	5%	10%	31*	23*	-4%	-5%
COc1cc(OC)cc(-c2nnc(SCC(=O)N3CCCCC3)o2)c1	8%	-17%	25	0	-3%	-2%
O=c1c2c3c(sc2nc2n1CCC2)CCC3	0.33µM*	20%	-11	-3	4%	?
Cc1csc(NC(=O)c2nc3nc(C)cc(C)n3n2)n1	24%	103%	49	48*	2%	-9%
CCCCC(c1nnnn1C1CCCC1)N1CCN(C2CCCC2)CC1 (configuration not stated)	?	?	-20	32*	6%	0%
CCOc1ccc(NC(=O)CN(C)C(=O)CC2OC(=O)c3ccccc32)cc1OCC (configuration not stated)	-1%	?	.	.	-4%	.
CCOc1ccccc1Nc1nc(-c2sc(NC(=O)c3cccc(Cl)c3)nc2C)cs1	4.7µM*	6.6µM*	49	13	-2%	-1%
O=C(CN1C(=O)c2ccccc2C1=O)NC1CCC(O)CC1 (configuration not stated)	9%	21%	.	.	-1%	.
COc1ccc(CN(C)C(=O)C2CC(=O)N(c3ccc4c(c3)OCCO4)C2)c(OC)c1 (configuration not stated)	6.6µM*	?	.	.	1%	.
CCC(C)c1ccc(O)c(NC(=O)c2ncn[nH]2)c1 (configuration not stated)	3.3µM*	10%	13	-2	-7%	-53%
O=C(Nc1cccnc1)c1ccc2snnc2c1	15%	36%	-1	21	2%	-12%
COc1cc(/C=N/Nc2nc(N3CCCC3)nc(N3CCCC3)n2)ccc1OCc1ccccc1F	?	?	40	10	5%	4%
c1ccc(SCc2nc3ccccc3s2)nc1	269%	18%[0.00184 µM]	81*	33*	-2%	7%
Cc1cccc(NCCNc2cccc(C)c2)c1	57%	4%	25	18*	4%	-40%
CCC(=O)Nc1ccc(C(=O)NNC(=O)c2cccs2)cc1	0%	7%	19	0	?	1%
CCN(CC(=O)Nc1ccc(OC)cc1)CC(=O)N1CC(=O)Nc2ccccc21	?	?	.	.	1%	.
SMILES	Pf growth 96h	Pf growth 48h	Shiga toxin inh	Cycloheximide cs	SARS PLP yeast	NS1 inh
CC(=O)c1ccc(NC(=O)c2cccc(NC(=O)c3ccccc3)c2)cc1	?	-20%	.	23*	0%	17%
Cc1ccc(C)c(CN2CCC(n3nccc3NC(=O)CCCc3ccccc3)CC2)c1	4%	?	17	-1	2%	-4%
Fc1ccc(C(CCCn2nnc(-c3cccnc3)n2)c2ccc(F)cc2)cc1	-9%	15µM*	40	8	-18%	-1%
Clc1ccc(C2=Nn3c(nnc3-c3n[nH]c4c3CCC4)SC2)cc1Cl	?	12µM*	-8	-4	-9%	27%
Cc1cccc(-c2cc3c(nn2)-c2ccccc2C3=O)c1	.	1.3µM*	48*	30*	-8%	-63%
COc1ccc(N2CCC(CNC(=O)Nc3cccc(OC)c3)C2)cc1 (configuration not stated)	-27%	.	15	-1	4%	3%
Cn1c(CO)cnc1SCC(=O)c1ccc(Br)cc1	8%	18%	44	10	0%	.
CCOC(=O)c1c(C)[nH]c(C(=O)OCC(=O)N2CCN(S(=O)(=O)c3ccccc3)CC2)c1C	-60%	.	-8	-3	-1%	-1%
CC(C)OC(=O)CSc1nc2ncccc2[nH]1	23%	19%	-16	-2	-3%	0%
O=C(Nc1ccccc1)NC1(C(=O)NCc2cccs2)CCCCC1	13%	3%	9	-1	5%	-2%
O=C(CSc1ccc(-c2cccs2)nn1)Nc1ccccc1	1%	10%	49	14	1%	.
CON(C)C(=O)Nc1ccc(Br)c(Cl)c1	.	.	54*	27*	.	.
COc1ccc(N2CCN(C(=O)CCCn3c(=O)[nH]c4ccsc4c3=O)CC2)cc1	7.4µM*	.	-4	-3	-1%	3%
O=C(O)CCSc1ncnc2nc[nH]c12	.	.	.	.	.	3%
CCOc1ccc(OCCCC(=O)N(CC)CC(=O)Nc2c(F)cccc2F)cc1	?	?	.	.	-4%	.
CCCOC(=O)c1c(NC(=O)/C=C/c2cnn(C)c2C)sc(C(=O)OC)c1C	100%	?	-4	-2	0%	-5%
Cc1ccc2nc(C)c3c(c2c1)N(c1ccc(F)cc1)CC3	13µM*	?	-20	-2	0%	-57%
O=C(CCN1C(=O)c2ccccc2S1(=O)=O)Nc1cccc(F)c1	5%	-24%	.	.	3%	.
CC(C)(C)OC(=O)N[C@@H](C(=O)OC(C)(C)C)c1ccc(C(F)(F)F)cc1	22%	-17%	.	.	-11%	.
COc1ccc(N2CCN(CC(=O)Nc3ccccc3C(=O)NCc3ccccc3)CC2)cc1	?	13µM*	.	.	1%	.
CN(C(=O)c1ccc2c(c1)OCO2)C1CCCCC1	108%	77%	36*	42*	21%	3%
Cc1cc([N+](=O)[O-])c(C)c(Br)c1C	.	.	.	.	.	1%
CCO[C@@H]1OC(C(=O)N2CCOCC2)=C[C@H](c2ccccc2)[C@H]1CCCO	?	?	-11	-3	-2%	-3%
O=C(c1ccccc1F)N1CCN(C(=O)C(c2ccccc2)c2ccccc2)CC1	0.29µM*	-17%	-4	-5	5%	1%
COc1ccc(OC)c(C(c2nnnn2Cc2ccco2)N2CCN(C)CC2)c1 (configuration not stated)	?	3%	3	-3	0%	0%

Screening data deposited in PubChem BioAssay by National Center for Advancing Translational Sciences (NCATS).
